Reference: the supplement of paper PMC8728848
The sample as a whole holds a higher share of the strongest signals than the screen did.

Legend:
Assay in all cases: glycan array binding signal (z-score within array); higher = stronger binding
Details in all cases: glycan notation: IUPAC condensed, linker removed
[1] = target: Gal(b1-4)GlcNAc(b1-3)Gal(b1-4)GlcNAc(b1-3)Gal(b1-4)GlcNAc(b1-2)Man(a1-3)[Gal(b1-4)GlcNAc(b1-3)Gal(b1-4)GlcNAc(b1-3)Gal(b1-4)GlcNAc(b1-2)Man(a1-6)]Man(b1-4)GlcNAc(b1-4)[Fuc(a1-6)]GlcNAc
Summary of the method: (§1)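 Glycan array binding is given as a within-array Z-score, which can be read as non-binding when negative. The arrays, 3228 of them, came from the Consortium for Functional Glycomics database and were retained only where the protein sequence was available. Z-scores were averaged across arrays of the same protein sequence at different concentrations or buffers and across linkers.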

[2] = target: Gal3S(b1-4)Glc
Summary of the method: as §1

[3] = target: Gal6S(b1-3)GlcNAc
Summary of the method: as §1

[4] = target: GalNAc(a1-3)GalNAc(b1-3)Gal(a1-4)Gal(b1-4)Glc
Summary of the method: as §1

[5] = target: GalNAc(b1-4)Gal(b1-4)Glc
Summary of the method: as §1

[6] = target: GlcNAc(a1-4)Gal(b1-3)GlcNAc
Summary of the method: as §1

[7] = target: GlcNAc(b1-2)[GlcNAc(b1-4)]Man(a1-3)[GlcNAc(b1-2)Man(a1-6)]Man(b1-4)GlcNAc(b1-4)GlcNAc
Summary of the method: as §1

[8] = target: GlcNAc(b1-2)[GlcNAc(b1-6)]Man(a1-6)[GlcNAc(b1-2)Man(a1-3)]Man(b1-4)GlcNAc(b1-4)GlcNAc
Summary of the method: as §1

[9] = target: GlcNAc(b1-3)Gal(b1-4)GlcNAc(b1-3)Gal(b1-4)GlcNAc(b1-3)Gal(b1-4)GlcNAc(b1-2)[GlcNAc(b1-3)Gal(b1-4)GlcNAc(b1-3)Gal(b1-4)GlcNAc(b1-3)Gal(b1-4)GlcNAc(b1-6)]Man(a1-6)[GlcNAc(b1-3)Gal(b1-4)GlcNAc(b1-3)Gal(b1-4)GlcNAc(b1-3)Gal(b1-4)GlcNAc(b1-2)Man(a1-3)]Man(b1-4)GlcNAc(b1-4)[Fuc(a1-6)]GlcNAc
Summary of the method: as §1

[10] = target: GlcNAc(b1-3)[GlcNAc(b1-6)]Gal(b1-4)GlcNAc
Summary of the method: as §1

[11] = target: Man(a1-2)Man(a1-3)[Man(a1-2)Man(a1-6)]Man(a1-6)[Man(a1-2)Man(a1-2)Man(a1-3)]Man(b1-4)GlcNAc(b1-4)GlcNAc
Summary of the method: as §1

[12] = target: Man(a1-3)[Man(a1-6)]Man(a1-6)[Man(a1-3)]Man
Summary of the method: as §1

[13] = target: Man(b1-4)GlcNAc
Summary of the method: as §1

[14] = target: Neu5Ac(a2-3)Gal(b1-3)GalNAc6S
Summary of the method: as §1

[15] = target: Neu5Ac(a2-3)Gal(b1-3)GlcNAc
Summary of the method: as §1

[16] = target: Neu5Ac(a2-3)Gal(b1-3)GlcNAc(b1-3)GalNAc
Summary of the method: as §1

[17] = target: Neu5Ac(a2-3)Gal(b1-3)[GlcNAc(b1-6)]GalNAc
Summary of the method: as §1

[18] = target: Neu5Ac(a2-3)Gal(b1-4)GlcNAc(b1-2)[Neu5Ac(a2-3)Gal(b1-4)GlcNAc(b1-6)]Man(a1-6)[Neu5Ac(a2-3)Gal(b1-4)GlcNAc(b1-2)Man(a1-3)][GlcNAc(b1-4)]Man(b1-4)GlcNAc(b1-4)GlcNAc
Summary of the method: as §1

[19] = target: Neu5Ac(a2-3)Gal(b1-4)GlcNAc(b1-3)Gal(b1-4)GlcNAc(b1-2)Man(a1-3)[Neu5Ac(a2-3)Gal(b1-4)GlcNAc(b1-3)Gal(b1-4)GlcNAc(b1-2)Man(a1-6)]Man(b1-4)GlcNAc(b1-4)GlcNAc
Summary of the method: as §1

[20] = target: Neu5Ac(a2-3)Gal(b1-4)GlcNAc(b1-3)Gal(b1-4)GlcNAc(b1-3)[Neu5Ac(a2-3)Gal(b1-4)GlcNAc(b1-3)Gal(b1-4)GlcNAc(b1-6)]GalNAc
Summary of the method: as §1

[21] = target: Neu5Ac(a2-3)Gal(b1-4)[Fuc(a1-3)]GlcNAc
Summary of the method: as §1

[22] = target: Neu5Ac(a2-3)Gal(b1-4)[Fuc(a1-3)]GlcNAc(b1-3)GalNAc
Summary of the method: as §1

[23] = target: Neu5Ac(a2-3)Gal(b1-4)[Fuc(a1-3)]GlcNAc6S
Summary of the method: as §1

[24] = target: Neu5Ac(a2-6)Gal(b1-4)GlcNAc(b1-2)[Neu5Ac(a2-6)Gal(b1-4)GlcNAc(b1-4)]Man(a1-3)[GlcNAc(b1-4)][Neu5Ac(a2-6)Gal(b1-4)GlcNAc(b1-4)Man(a1-6)]Man(b1-4)GlcNAc(b1-4)GlcNAc
Summary of the method: as §1

[25] = target: Neu5Ac(a2-6)Gal(b1-4)GlcNAc(b1-3)Gal(b1-4)GlcNAc(b1-3)Gal(b1-4)GlcNAc(b1-2)Man(a1-3)[Neu5Ac(a2-6)Gal(b1-4)GlcNAc(b1-3)Gal(b1-4)GlcNAc(b1-3)Gal(b1-4)GlcNAc(b1-2)Man(a1-6)]GalNAc
Summary of the method: as §1

[26] = target: Neu5Ac(a2-6)Gal(b1-4)GlcNAc(b1-6)GalNAc
Summary of the method: as §1

[27] = target: Neu5Ac(a2-8)Neu5Ac
Summary of the method: as §1

[28] = target: Neu5Ac(a2-8)Neu5Ac(a2-3)[GalNAc(b1-4)]Gal(b1-4)Glc
Summary of the method: as §1

B1: Pwp5 ND (Candida glabrata) (protein)
chain: MGSSHHHHHHSSGLVPRGSHMASANPVPLTNVCYFPEEYPRQAGFRAITAGLASTILQGSVDELLNYSGLSSLTTQQTTTTTPNFQLPTLPLPTNVYGLTVVPLYLLVQLQGYFVPPVSGQYTFSLENTNDAAIIFFGNPSAFPCGDLSAWPQASADDITVTDGTFPSRTLFLKAGVAYPMRISYYNSLGSGNLAVSFTDPGGTKRTNWNGYIWRYNSCSTCTYT
glycan array binding signal (z-score) [1]: 3.19
glycan array binding signal (z-score) [2]: -0.405
glycan array binding signal (z-score) [3]: -0.366
glycan array binding signal (z-score) [4]: -0.548
glycan array binding signal (z-score) [5]: 0.779
glycan array binding signal (z-score) [6]: -0.557
glycan array binding signal (z-score) [7]: -0.667
glycan array binding signal (z-score) [8]: 3.15
glycan array binding signal (z-score) [9]: 1.57
glycan array binding signal (z-score) [10]: -0.152
glycan array binding signal (z-score) [11]: -0.293
glycan array binding signal (z-score) [12]: 5.77
glycan array binding signal (z-score) [13]: -0.41
glycan array binding signal (z-score) [14]: -0.411
glycan array binding signal (z-score) [15]: 0.287
glycan array binding signal (z-score) [16]: 0.055
glycan array binding signal (z-score) [17]: -0.173
glycan array binding signal (z-score) [18]: 13
glycan array binding signal (z-score) [19]: -0.247
glycan array binding signal (z-score) [20]: 4.41
glycan array binding signal (z-score) [21]: -0.271
glycan array binding signal (z-score) [22]: -0.138
glycan array binding signal (z-score) [23]: 0.989
glycan array binding signal (z-score) [24]: -0.613
glycan array binding signal (z-score) [25]: 3.34
glycan array binding signal (z-score) [26]: 3.96
glycan array binding signal (z-score) [27]: 0.246
glycan array binding signal (z-score) [28]: 0.315
